In the library only some 1.1% were active in any assay of this set; here they are far more common.
BH1578 lux ind: inducers of Vibrio cholerae quorum light production without autoinducers, primary screen, BH1578 luxS cqsA deficient, single point. hit rate 0.16% among 350,000. activation, % at 18.7 µM. V. cholerae BH1578 lux reporter, luminescence, 6 h; in the data active = activation mostly above about 9.7%, no sharp cut-off
CCHFV vOTU inh: CCHFV vOTU protease inhibitors, primary screen, biochemical, Pep-AMC substrate, fluorescence. Crimean-Congo hemorrhagic fever virus L polyprotein viral ovarian tumor (vOTU) protease …. inhibition, % at 11.5 µM. hit rate 0.55% among 370,000; in the data active = inhibition above about 30%
PrPC surface inh: inhibitors of human cell surface prion protein PrPC, primary screen, cell-based, TR-FRET; AID 720596, 2013; Major prion protein (Homo sapiens), P04156; inhibition, % at 13.8 µM; hit rate 0.43% among 370,000; TR-FRET read-out; in the data active = inhibition above about 24%
Yp Topo-I inh: Yersinia pestis topoisomerase I inhibitors, primary screen, biochemical, cleavage product accumulation, plate reader, single point; DNA topoisomerase I (Yersinia pestis CO92); activity, % at 10 µM; hit rate 0.064% among 360,000; Y. pestis Topo-I cleavage product accumulation; AID 504884, 2011; in the data active = activity above about 50%, passing the limit was not always enough
PrPC confirm: confirmation of inhibitors of cell surface human prion protein, confirmation, cell-based, TR-FRET; shares compounds with PrPC surface inh; cell surface PrPC level; inhibition, % at 13.8 µM; hit rate 65% among 1,500; in the data active = inhibition above about 25%
LD9 cytotox: cytotoxicity in LD9 cells, cytotoxicity control for cell surface PrPc inhibitor project, cell-based, luminescence, high throughput; shares compounds with PrPC surface inh; luminescence viability; inhibition, % at 13.8 µM; hit rate 29% among 1,500; in the data active = inhibition above about 9.5%
Hits are given with their value; – = inactive; · = no result given.

SMILES	BH1578 lux ind	CCHFV vOTU inh	PrPC surface inh	Yp Topo-I inh	PrPC confirm	LD9 cytotox
Cc1cccc(C)c1NC(=O)C(c1ccccc1)n1c(=O)c(-c2ccccc2)nc2ccccc21 (stereo not drawn)	·	–	–	·	·	·
CC1(Cc2cccc(F)c2)C(=O)Nc2ccc(S(=O)(=O)NC3CCCCC3)cc21 (stereo not drawn)	–	–	36	–	–	–
CC(=O)O[C@H]1C(=O)[C@@]2(C)[C@H]([C@H](OC(=O)c3ccccc3)[C@]3(O)C[C@H](OC(=O)[C@H](O)C(NC(=O)c4ccccc4)c4ccccc4)C(C)=C1C3(C)C)[C@]1(OC(C)=O)CO[C@@H]1C[C@@H]2O (stereo partly drawn)	–	–	31	–	27	–
Cc1ccc(S(=O)(=O)n2cnc3cc([N+](=O)[O-])ccc32)cc1C	–	–	–	–	·	·
Cc1cc(C)n(C(=O)C(C)n2nc([N+](=O)[O-])c(Br)c2C)n1 (stereo not drawn)	–	–	–	–	·	·
FC(F)(F)c1ccc2nc(CNc3nc(N4CCOCC4)nc4c3ncn4-c3ccsc3)[nH]c2c1	·	·	41	·	37	17
Cc1cc(NC(=O)CCS(=O)(=O)c2nc(-c3ccccc3)cc(C(F)(F)F)n2)no1	–	–	–	–	·	·
COc1ccc(-c2c(N)cnc(C(=O)O)c2C)c(OCc2ccccc2)c1OC	–	–	–	–	·	·
C[C@H]1CN(C2CCCCC2)C(=O)[C@@H]1CC(=O)Nc1ccc(Br)cc1	–	–	–	–	·	·
CC(C)Cc1nc(Nc2ccccc2C#N)c2nnn(Cc3ccccc3)c2n1	–	–	29	–	–	–
CC(=O)N1c2ccc(S(=O)(=O)N3CCCC(C(=O)Nc4ccc(F)cc4)C3)cc2CC1C (stereo not drawn)	–	–	35	–	39	16
COc1ccc(C)cc1CN1C(=O)c2ccccc2C1=O	–	–	28	–	–	–
CCN(CC)C(=O)C1(P(=O)(c2ccccc2)c2ccccc2)CCC1	–	–	–	–	·	·
CCOC(=O)/C=C1\SCC(=O)N1CC(=O)NCCOC	–	–	–	–	·	·
COc1ccc(OC)c(C2NC(=O)N(C)C(C)=C2C(=O)OCc2ccccc2)c1 (stereo not drawn)	–	–	68	–	79	–
Cc1ccc(C(=O)NCCNC(=O)c2ccco2)cc1C	–	–	–	–	·	·
Cc1cc2cc(CNS(=O)(=O)c3ccc4ccccc4c3)ccc2n1C	–	–	43	–	37	–
COC(=O)c1cc(NC(=O)COC(=O)CCc2c[nH]c3ccccc23)cc(C(=O)OC)c1	–	–	–	–	·	·
COc1cc(C(=O)Nc2ccc3c(c2)ncn3C)cc(OC)c1OC	–	–	77	–	73	–
CCc1nc(SCC(=O)NNC(=O)C(C)C)c2ccccc2n1	–	–	104	–	114	–
COc1ccc(C(=O)NCCSc2ccc(C)cc2)cc1	–	–	57.0	–	–	–
COc1ccc(CNC(=O)[C@H](C)NC(=O)C2CCN(C(=O)[C@H](CCSC)NC(=O)OC(C)(C)C)CC2)cc1	–	–	–	–	·	·
COc1ccccc1/C=C(/C(=O)OCC(=O)NCc1ccccc1)c1ccccc1	–	–	–	–	·	·
COc1ccccc1N1CCN(c2nc3ccccc3nc2C(C#N)C(=O)OC(C)C)CC1 (stereo not drawn)	–	–	25	–	–	–
CS(=O)(=O)N(CC(=O)Nc1ccccc1Sc1ccccc1)c1ccc(F)cc1	–	–	–	–	·	·
SMILES	BH1578 lux ind	CCHFV vOTU inh	PrPC surface inh	Yp Topo-I inh	PrPC confirm	LD9 cytotox
NC(=O)N/N=C/c1ccc([N+](=O)[O-])o1	–	–	–	–	·	·
CCc1nc(SCC(=O)Nc2ccc(N(C)C)cc2)c2ccccc2n1	–	–	61	–	81	–
COCCNC(=S)N/N=C/c1ccc(OCc2ccc(C(=O)OC)cc2)cc1	–	–	–	–	·	·
COc1ccccc1NC(=O)CSc1ncnc2c1oc1ccccc12	–	–	26.5	–	–	–
COc1ccc(Oc2cnn(-c3ccccc3)c(=O)c2Br)cc1	–	–	27	–	36	–
CCOc1ccc2[nH]cc(C(=O)NCc3ccccc3)c(=O)c2c1	–	–	25	–	–	–
Cc1occc1C(=O)N1CCN(C(=O)C2CCCO2)CC1 (stereo not drawn)	–	–	47	–	–	–
O=C(NCc1cccnc1)c1c(O)c2cccc3c2n(c1=O)CCC3	–	–	32	–	39	–
C=CC[C@@H](Cc1ccc(F)cc1)C(=O)OC[C@@H]1CCCN1C(=O)[C@H](CC=C)CC(=O)N(CCO)Cc1ccccc1	–	–	–	–	·	·
N[C@@H](Cc1ccc(N(CCCl)CCCl)cc1)C(=O)O	–	–	–	–	·	·
Cc1cc(C)c(S(=O)(=O)NCc2ccc3c(c2)cc(C)n3C)c(C)c1	–	–	39	–	43	–
C/C(=N\OCC(=O)N/N=C/c1ccc(C)cc1O)c1cccs1	–	–	–	–	·	·
CSc1ccccc1NC(=O)CCn1c(=O)oc2ccccc21	–	–	–	–	·	·
c1ccc2cc3[nH]c(CNc4nc(N5CCOCC5)nc5c4ncn5-c4ccsc4)nc3cc2c1	·	·	25	·	38	13
Cn1c(SCc2ccccc2)nccc1=O	–	–	–	–	·	·
CCOC(=O)C1CCN(C(=O)C(=O)c2cn(CC(=O)N3CCCCCC3)c3ccccc23)CC1	–	–	26	–	–	–
Cc1cccc2cc(C#N)c(SCC(=O)N3CC(=O)Nc4ccccc43)nc12	–	–	29.0	–	70.5	15.6
CCOC(=O)c1ccc(NC(=O)c2nc[nH]c2C(=O)N(C)Cc2ccccc2)cc1	–	–	–	–	·	·
CCOC(CCn1ccc(O)c(Cc2ccc(Cl)cc2)c1=O)OCC	–	–	35.0	–	–	–
O=C(O)CSc1nnc(SCc2cccc3ccccc23)s1	–	–	–	–	·	·
CN(C)c1ccc(C2CC(=O)NC3=C2C(=O)CC(C)(C)C3)cc1 (stereo not drawn)	–	–	–	–	·	·
O=[N+]([O-])C1=CC=C2C(=NC3(CCCCC3)N2O)C1=NCCc1ccccc1	–	–	–	–	·	·
Cn1c(N2CCC(C(N)=O)CC2)nc2c1c(=O)n(Cc1cccc(Br)c1)c(=O)n2C	–	–	42	–	59	–
COc1cc(NC(=O)C2CCCN(S(=O)(=O)c3ccc4c(c3)CCCN4C(C)=O)C2)cc(OC)c1 (stereo not drawn)	–	–	41	–	28	–
